Statin myotox sup = suppressors of statin myotoxicity in C2C12 myotubes, primary screen, cell-based, single point, plate reader | C2C12 myotubes + simvastatin, ATP luminescence, 48 h; scaled: DMSO 0, geranylgeraniol control 100 | AID 602340, 2012 | rescue of ATP level, % at 7.49 µM | 330,000 compounds, 0.78% hits;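 active = mean ATP rescue above about 67%, or every replicate alone reaching that limit, limit read from the data, passing the limit was not always enough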;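 note: myotubes were challenged with 10 µM simvastatin during compound exposure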
PGC1a acetyl inh = inhibitors of PGC1a acetylation signal, primary screen, cell-based, U2OS, AlphaScreen, inhibitor mode | AlphaScreen anti-acetyl-lysine; with virally co-expressed GCN5 acetyltransferase | inhibition, % at 15.6 µM | 350,000 compounds, 0.17% hits;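 active = every replicate shows inhibition of at least 40%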;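 note: 0% = neutral control wells and 100% = positive control wells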
PvdQ acylase = P. aeruginosa PvdQ acylase inhibitors, primary screen, biochemical, fluorescence, plate reader and imaging, single point. purified PvdQ acylase. PvdQ acylase [Pseudomonas aeruginosa LESB58]. inhibition, % at 10 µM. 340,000 compounds, 0.063% hits; in the data active = inhibition above about 30%, passing the limit was not always enough;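 note: 0% = vehicle neutral wells and 100% = reference inhibitor wells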
DENV2 CPE = inhibitors of DENV2 cytopathic effect, primary screen, cell-based, plate reader, single concentration. 350,000 compounds, 1.7% hits. DENV2-infected cells, cytopathic effect rescue. AID 651640, 2012. CPE inhibition, % at 9.99 µM; in the data active = CPE inhibition above about 20%, passing the limit was not always enough; tested in BHK-21 cells;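 note: 0% = median of neutral control wells and 100% = median of positive control wells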
miR122 inh = miR-122 Renilla sensor signal increase in Huh7, primary screen, miR-122 inhibitor project, cell-based, single point, plate reader; Huh7 miR-122 Renilla luciferase sensor, 48 h; neutral wells = 0, positive control = 100; activation (reporter increase), % at 12.5 µM; 340,000 compounds, 0.3% hits; AID 602342, 2012;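 active = mean replicate activation score at least 90 and every replicate individually at or above 90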;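 note: higher luciferase means less miR-122 activity so hits act as miR-122 inhibitors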
* hit, by the source's call; ? = inconclusive; . = no result given; [ ] = dose if it differs, or a comment. Shown are actives, neighbours in structure and some others; about 2.2% of the full set was active somewhere.

SMILES	Statin myotox sup	PGC1a acetyl inh	PvdQ acylase	DENV2 CPE	miR122 inh
CO[C@@H]1CN(C)C(=O)c2cc(NC(C)=O)ccc2OC[C@H](C)N(C(=O)c2ccccc2)C[C@@H]1C	-1.2	.	.	-8.2	0.7[16.7 µM]
C[C@H](CO)N1C[C@H](C)[C@@H](CN(C)Cc2ccc3c(c2)OCO3)Oc2ccc(NC(=O)CCCCCC(=O)Nc3ccccc3N)cc2C1=O	.	0.7	.	28.4*	.
COc1ccc(CCNC(=O)CSC2=NS(=O)(=O)c3cc(F)ccc3N2)cc1OC	-11.7	-8.7	.	-6.7	-2.3
COC(=O)Cc1csc(Nc2ccccc2)n1	.	.	-8.6	0.5	.
CN(C(=O)n1cnc2ccccc21)c1ccccc1	.	.	-9.5	.	.
CC(C)Oc1ccc(C(=O)NN2C(=O)NC3(CCCCC3)C2=O)cc1	-3.1	-7.0	3.8	67.6*	6.6
Cc1cc(/C=N/NC(=O)c2ccc(CN3CCOCC3)cc2)c(C)n1-c1ccccc1	115.8*	12.8	-13.5	.	-5.3
COc1ccccc1S(=O)(=O)N[C@@H]1C=C[C@@H](CC(=O)NCc2cc(F)cc(F)c2)O[C@@H]1CO	3.0	-5.4	.	6.8	6.6[16.7 µM]
O=C(C[C@H]1CC[C@H](NC(=O)c2ccncc2)[C@H](CO)O1)NCc1ccncn1	.	2.6	.	3.4	.
C[C@@H]1CN([C@H](C)CO)C(=O)c2cccc(NC(=O)c3ccncc3)c2O[C@H]1CN(C)S(=O)(=O)c1cccs1	-13.5	-0.8	.	11.2	-13.5[16.7 µM]
C[C@H](CO)N1C[C@H](C)[C@H](CN(C)C(=O)NC2CCCCC2)OCCCC[C@H](C)Oc2ccc(NS(=O)(=O)c3cccs3)cc2C1=O	15.6	5.4	.	-6.5	-0.2[16.7 µM]
OC(COc1cccc2ccccc12)CN1CCCC1 (stereo not given)	-10.3	-2.4	-18.9	.	10.3
OC(c1cc(-c2ccc(C(F)(F)F)cc2)nc(C(F)(F)F)c1)C1CCCCN1 (stereo not given)	13.3	-38.2	-7.6	-7.8	-30.3
CN1C(=O)C(c2cn(C)c3ccccc23)(c2cn(C)c3ccccc23)c2cc(F)ccc21	.	.	.	29.5*	.
COc1ccc(S(=O)(=O)Nc2ccc3ccccc3c2)cc1C	30.0	-8.1	-14.6	.	109.3*
CNC(=O)C[C@H]1CC[C@H]2[C@H](COc3ccc(NC(=O)c4ccc5c(c4)OCO5)cc3C(=O)N2C)O1	-11.2	2.4	.	5.5	62.5[16.7 µM]
CO[C@@H]1CN(C)C(=O)c2ccc(NS(=O)(=O)c3cccc(F)c3)cc2OC[C@@H](C)N(C(=O)Cc2cccnc2)C[C@H]1C	-7.4	3.1	.	82.4*	.
O=C(C1CCOCC1)N1CC[C@@H]2[C@@H](CO)Nc3ccc(-c4ccc(F)cc4)cc3[C@@H]21	16.3	3.9	.	-11.7	3.6[16.7 µM]
Cc1noc(C)c1NC(=O)N(C)C[C@@H]1OCCCC[C@H](C)Oc2ccc(NC(=O)NC3CCCCC3)cc2C(=O)N([C@@H](C)CO)C[C@@H]1C	.	6.3	.	23.0*	5.2[16.7 µM]
Cc1ccc(NS(=O)(=O)c2cc(-c3cc(C)no3)ccc2C(C)C)nc1	6.6	1.6	-14.0	?	99.1*
Cc1ccc(S(=O)(=O)N(C)C[C@H]2Oc3cc(C#Cc4ccncc4)ccc3S(=O)(=O)N([C@@H](C)CO)C[C@@H]2C)cc1	-22.1	36.5	.	4.6	56.6[16.7 µM]
CCC(=O)Nc1ccc2c(c1)C(=O)N(C)C[C@@H](OC)[C@@H](C)CN(C(=O)COC)[C@H](C)CO2	0.4	4.6	.	21.8*	.
Cc1cc(C)c2c(CN3CCN(Cc4ccc5c(c4)OCO5)CC3)cc(=O)oc2c1	150.3*	6.6	-5.1	.	0.6
COc1cc(C(=O)Nc2cccc(-c3nc4ccccc4o3)c2C)cc(OC)c1OC	97.5*	1.6	-3.8	.	6.0
C=CCOc1ccc(CNn2nnnc2N)cc1	.	-3.5	-3.9	.	-1.9
SMILES	Statin myotox sup	PGC1a acetyl inh	PvdQ acylase	DENV2 CPE	miR122 inh
CS(=O)(=O)c1ccc(NS(=O)(=O)c2ccc3ccccc3c2)cc1	7.6	-3.0	-6.6	11.0	55.0
O=C(Cc1cc(C(=O)O)c2ccccc2n1)Nc1ccccc1	-19.9	-17.2	16.4	-7.1	1.3
C/C=C/c1ccc([C@@H]2[C@@H](CNC(=O)CC3CC3)N(C(C)=O)[C@H]2CO)cc1	-3.7	-4.1	.	-1.3	0.0[16.7 µM]
C[C@H]1CCCCO[C@@H](CN(C)Cc2ccc(C(F)(F)F)cc2)[C@@H](C)CN([C@@H](C)CO)C(=O)c2cc(NC(=O)c3ccccc3)ccc2O1	.	-2.0	.	23.1*	-13.8[16.7 µM]
CN1C(=O)c2cc(NC(=O)Cc3cccs3)ccc2OC[C@@H]2O[C@@H](CC(=O)NCC3CCCCC3)CC[C@@H]21	25.1	-5.7	.	-6.0	195.6*[16.7 µM]
CCNC(=O)C[C@@H]1CC[C@H]2[C@@H](COc3ccc(NC(=O)c4ccc5c(c4)OCO5)cc3C(=O)N2C)O1	3.1	3.0	.	4.4	8.6[16.7 µM]
CCC(=O)N1CC2(C1)CN(C(=O)CN1CCOCC1)[C@H](CO)c1[nH]c3cc(OC)ccc3c12	.	-3.9	.	29.9*	.
Cc1cc(C(F)(F)F)c2sc(N)nc2n1	84.8*	10.1	-1.1	.	-3.1
CC(C)CNC(=O)CN(C1CCCCC1)S(=O)(=O)c1ccccc1	102.1*	-14.2	1.4	.	3.3
O=C(NCc1cccnc1)C(=O)NCC(c1ccco1)N1CCOCC1 (stereo not given)	.	-2.6	-9.4	-2.9	.
CN(C)c1cccc(C(=O)Nc2cc(C(F)(F)F)ccc2-n2cnc3ccccc32)c1	.	.	3.5	24.9*	.
C[C@H]1CN([C@@H](C)CO)S(=O)(=O)c2ccc(C3=CCCC3)cc2O[C@@H]1CN(C)C(=O)C1CC1	-4.4	-7.6	.	.	22.7[16.7 µM]
CC(C)CC#Cc1ccc2c(c1)O[C@H](CN(C)C(=O)c1ccccc1F)[C@H](C)CN([C@H](C)CO)S2(=O)=O	-51.9	-8.3	.	-15.7	43.7[16.7 µM]
COc1ccc(S(=O)(=O)Nc2ccc(CC#N)cc2)cc1	-5.5	-1.0	-10.0	.	163.9*
CO[C@@H]1CN(C)C(=O)c2ccc(NC(=O)C3CCCC3)cc2OC[C@H](C)N(C)C[C@@H]1C	-1.5	.	.	-3.1	-1.8[16.7 µM]
O=C(C[C@@H]1C[C@H]2c3cc(NC(=O)c4cccnc4)ccc3O[C@H]2[C@@H](CO)O1)NCc1cc(F)ccc1F	-0.8	-13.4	.	3.1	3.4[16.7 µM]
COc1ccc(-c2onc(C)c2-c2ccc(C(=O)OC(C)C)o2)c(O)c1	.	74.1*	-9.9	.	7.2
C[C@H](CO)N1C[C@H](C)[C@@H](CN(C)Cc2ccc(-c3ccccc3)cc2)Oc2ccc(NC(=O)c3ccncc3)cc2CC1=O	123.6*	-17.4	.	11.1	-2.5[16.7 µM]
CC1(C(=O)Nc2ccc3c(c2)OCCO3)CN(S(C)(=O)=O)CC(=O)N1CCc1ccccc1 (stereo not given)	.	.	.	-1.5	.
CCNC(=O)N(CC)C[C@H]1N[C@@](C)(C(=O)OC)[C@H]2C(=O)N(C)C(=O)[C@@H]12	-4.7	11.6	-15.1	45.5*	-2.1
